From PubChem BioAssay come the findings set out here.

SMILES strings stand for the structures. Several values for one entry are separate records, joined by “and”; a condition that tells them apart may be missing. Equal values may be shown once. Inconclusive results are not listed. The source holds several records for some structures; these can differ, active in one and inactive in another. Activity calls are given as the source filed them. Unless noted, the rule behind the calls is not given here.

Assay [1] in a line: liver-stage malaria parasite load reduction – cell-based, known kinase inhibitor set, luminescence, hepatoma host viability (AID 624392).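 Note: infected cells incubated roughly two days before readout.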 The settings on record: Plasmodium liver stage in hepatoma cells, luciferase luminescence, concentration not given here; liver cell % of control: measured here: host liver cell viability; parasite % of control: stronger effect = lower value.
The nature of assay [2]: altered dexamethasone sensitivity, NF-kB reporter, cell-based, luciferase, IL-1B stimulus (AID 624486).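 For percent of negative control (+Dex): 100% = mean signal of vehicle control wells on the plate.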 The settings on record: IL-1B + dexamethasone, luminescence; percent of negative control (+Dex): actives lie on both sides, concentration not given here; z-score: measured here: IL-1B alone, no Dex.
Assay [3] in a line: C. elegans survival during P. aeruginosa infection – whole organism (AID 651566).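 Note: tested at 14 µM; sign flipped so higher z means a lower ratio.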 The conditions noted are these: C. elegans killed by P. aeruginosa, survival ratio.
A short description of assay [4]: pro-inflammatory signaling induction in mouse macrophages – cell-based, murine, luminescence (AID 652131). The conditions noted are these: murine macrophage pro-inflammatory reporter, stronger effect = higher value.
Assay [5] deals with Cellular tumor antigen p53 (Homo sapiens) (UniProt P04637). Kind of assay: GFP-p53 level modulators in HPV16+ cells – imaging, known kinase inhibitor set, EGFP/DsRed ratio (AID 1053116).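 Note: cells exposed to compounds for 24 h at 37 °C before reading.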 The conditions noted are these: GFP-p53 stability, stronger effect = higher value; EGFP object count: measured here: GFP-p53 positive objects count.
Sequence of Cellular tumor antigen p53 (Homo sapiens) (P04637 whole entry, looked up): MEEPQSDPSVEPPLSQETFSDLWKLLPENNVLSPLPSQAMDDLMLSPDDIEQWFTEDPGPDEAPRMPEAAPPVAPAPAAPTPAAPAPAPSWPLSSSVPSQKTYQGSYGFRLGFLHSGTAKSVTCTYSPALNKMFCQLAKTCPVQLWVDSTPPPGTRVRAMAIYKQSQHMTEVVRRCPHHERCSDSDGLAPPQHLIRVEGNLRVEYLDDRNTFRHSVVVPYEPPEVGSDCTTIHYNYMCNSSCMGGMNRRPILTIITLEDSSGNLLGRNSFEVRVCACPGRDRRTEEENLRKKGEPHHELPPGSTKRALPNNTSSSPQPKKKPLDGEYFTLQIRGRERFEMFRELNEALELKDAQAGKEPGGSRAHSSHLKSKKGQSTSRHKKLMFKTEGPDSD
Assay [6] is described as follows: inducers of IRF3 signaling, differentiated THP-1 – cell-based, PMA-stimulated THP-1, luminescence (AID 1053176). The settings on record: PMA-differentiated THP-1, IRF3 reporter luminescence; stronger effect = higher value.
Assay [7] is described as follows: viability loss in pontine glioma line – cell-based, SU-DIPG-XIII, MIPE4.0, CellTiter-Glo, qHTS, dose response (AID 1347061; cut-off not given, nearly all actives have AC50 up to about 37 µM;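 note: cells exposed to compound for 48 hours before readout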). The settings on record: CellTiter-Glo ATP luminescence. For orientation: Cellular ATP, detected with luciferase, serves as a proxy for viable cell number.
The nature of assay [8]: viability loss in pontine glioma line – cell-based, JHH-DIPG-1, MIPE4.0, CellTiter-Glo, qHTS, dose response (AID 1347062; cut-off not given, nearly all actives have AC50 up to about 27 µM;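 for AC50: cells exposed to compound for two days before readout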). The conditions noted are these: JHH-DIPG-1 viability, CellTiter-Glo ATP luminescence.
Assay [9] is described as follows: viability loss in pontine glioma line – cell-based, SU-DIPG-IV, MIPE4.0, CellTiter-Glo, qHTS, dose response (AID 1347063; cut-off not given, nearly all actives have AC50 up to about 30 µM;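 note: compound exposure lasted 48 hours before the viability readout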). The conditions noted are these: CellTiter-Glo ATP luminescence.
Assay [10] can be described thus: growth inhibition of DIPG cells – cell-based, MIPE4.0 library, CellTiter-Glo luminescence, qHTS (AID 1347066; cut-off not given, nearly all actives have AC50 up to about 30 µM;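 note: cells exposed to compound for 48 hours before readout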). The settings on record: SU-DIPG-VI viability, CellTiter-Glo ATP luminescence.
Assay [11] can be described thus: JHH-DIPG-1 glioma cell viability, MIPE5.0 library, CellTiter-Glo luminescence, qHTS (AID 1347067; cut-off not given, nearly all actives have AC50 up to about 26 µM;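 note: cells exposed to compound for 48 hours before readout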). The conditions noted are these: JHH-DIPG-1 glioma viability, CellTiter-Glo ATP luminescence.
A short description of assay [12]: compounds altering HSF1 focus formation in cells – imaging, Selleck Cancer Library (AID 1347162; in the data active = plate-normalised HSF1 focus index below about 0.46). The settings on record: human cells, HSF1 nuclear foci imaging, at 10 µM; SSMD: measured here: HSF1 foci SSMD mean; cell count: measured here: cell number; plate-normalised HSF1 focus index: stronger effect = lower value.
The nature of assay [13]: MELAS cybrid and Rieske KO viability enhancers – cell-based, MELAS cybrids, Rieske KO mouse fibroblasts, CellTiter-Glo, primary screen (AID 1508586;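 active = mean z-score across replicates of 1.96 or higher in either the MELAS or the Rieske mutant cell line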;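 note: z relative to plate mean and SD of compound and empty wells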). The settings on record: low glucose.
The nature of assay [14]: viability loss in pontine glioma line – cell-based, SU-DIPG-XXV, MIPE5.0, CellTiter-Glo, qHTS, dose response (AID 1347065; cut-off not given, nearly all actives have AC50 up to about 26 µM;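 note: cells exposed to compound for 48 hours before ATP readout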). The conditions noted are these: CellTiter-Glo ATP luminescence.
The nature of assay [15]: growth inhibition of DIPG cells – cell-based, MIPE5.0 library, qHTS (AID 1347068; cut-off not given, nearly all actives have IC50 up to about 30 µM). The settings on record: SU-DIPG-XXV viability.
Assay [16] in a line: P. berghei load reduction in hepatocytes – cell-based, HepG2, luciferase luminescence, HepG2 viability, primary screen (AID 624349; in the data active = parasite load remaining mostly below about 12%, no sharp cut-off; inactive = mostly above about 10%;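 note: 100% = mean of DMSO negative control wells on the same plate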). The conditions noted are these: P. berghei liver stage in HepG2, luciferase luminescence, concentration not given here; parasite load remaining: stronger effect = lower value; viability: measured here: HepG2 viability without parasites.
Assay [17] is described as follows: viability loss with induced miR-34 in A549 – imaging, A549 dox-inducible miR-34, nuclei and caspase counts, primary screen (AID 1347080;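 active = compounds whose cell count with miR-34 switched on is under 0.7 times the count with it off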). The conditions noted are these: A549 miR-34 inducible, Hoechst nuclei count, 48 h.
The mark [18] stands for this setting: MELAS cybrid survival, CellTiter-Glo 48 h, stronger effect = higher value.
Setting [19] is: Rieske KO mouse fibroblast survival, CellTiter-Glo 72 h.

On to `CN(C)CCOc1ccc(-c2nc(-c3ccc4c(c3)CC/C4=N\O)c(-c3ccncc3)[nH]2)cc1`, for which the liver cell % of control in assay [1] stood at 69.4%. Besides, the parasite % of control in assay [1] is 215% (inactive). Further, the percent of negative control (+Dex) in assay [2] was 118% (inactive). Also, the z-score in [2] is 0.795; in assay [3] it was -0.45 (inactive); in assay [4] it was 1.26 (inactive); in assay [13] (setting [18]) it was 0.717; in assay [13] (setting [19]), 2.06. The EGFP object count in [5] is 9. Further, in assay [5], the EGFP/DsRed ratio is 0.212 (inactive). Besides, in [6], the fraction signal is -0.008 (inactive). Moreover, in assay [7], the call was inactive. Further, the concentration at half-maximal activity (AC50) is 18.7 µM (active) in assay [8], 13.2 µM (active) in assay [9], 11.8 µM (active) in [10] and 16.6 µM (active) in assay [11]. This compound also returned an SSMD in [12] of 1.6. Also, in assay [12], the cell count was determined as 7550. In addition, the plate-normalised HSF1 focus index in [12] was 1.1 (inactive).

Regarding `CCn1c(-c2nonc2N)nc2cnc(Oc3cccc(NC(=O)c4ccc(OCCN5CCOCC5)cc4)c3)cc21`, in assay [1], the liver cell % of control was 80.1% and the parasite % of control was 42.7% (inactive). In assay [2], the percent of negative control (+Dex) was 50.5% (inactive) and the z-score is -3.25. The z-score in [3] was 0.625 (inactive). Moreover, the z-score in assay [4] is 1.15 (inactive). Further, in assay [5], the EGFP object count was 3 and the EGFP/DsRed ratio was 0.0358 (inactive). The fraction signal in assay [6] is 0.007 (inactive). The compound was called inactive in assay [10]. Moreover, in assay [12], the SSMD is 0.629, the cell count was found to be 7080 and the plate-normalised HSF1 focus index was 1.04 (inactive). Besides, the z-score in assay [13] (setting [18]) is -0.727 (inactive). For the same compound, the z-score in assay [13] (setting [19]) was 0.152.

Turning to `Nc1ncnc2occ(-c3ccc(NC(=O)Nc4cc(C(F)(F)F)ccc4F)cc3)c12`, in [1], the liver cell % of control is 62.2% and 49.5%. Besides, the parasite % of control in [1] was 12.5% (inactive) and 10.2% (inactive). In addition, the percent of negative control (+Dex) in assay [2] is 62.5% (inactive) and 72.5% (inactive). For the same compound, the z-score in assay [2] was -4.27 and -2.6; in assay [3] it was -0.79 (inactive) and 0.505 (inactive); in assay [4], 0.268 (inactive) and -0.714 (inactive); in assay [13] (setting [18]) it was 0.841 (inactive) and 3.25 (active); in assay [13] (setting [19]) it was -0.123 and -0.164. Moreover, the EGFP object count in [5] is 2 and 1. In addition, the EGFP/DsRed ratio in assay [5] is 0.017 (inactive) and 0.0224 (inactive). For the same compound, the fraction signal in assay [6] was -0.0025 (inactive) and -0.0215 (inactive).

Regarding `Cn1c(=O)c(Oc2ccc(F)cc2F)cc2cnc(NC3CCOCC3)nc21`, the percent of negative control (+Dex) in assay [2] is 102% (inactive). Moreover, the z-score in [2] is -0.045. For the same compound, the EGFP object count in [5] is 4. In assay [5], the EGFP/DsRed ratio was 0.0482 (inactive). Besides, the fraction signal in [6] was -0.007 (inactive). Further, the outcome in [7], in [8], in assay [14], in assay [10], in [11] and in [15] was inactive.

`CN1C(=O)C(c2c[nH]c3ccccc23)=C(c2c[nH]c3ccccc23)C1=O`: in [16], the parasite load remaining is 34.8% (inactive) and the viability was found to be 125%. For the same compound, in [1], the liver cell % of control was 87.4% and the parasite % of control was 30.7% (inactive). Moreover, in assay [2], the percent of negative control (+Dex) was 96.5% (inactive) and the z-score is -0.615. Moreover, in assay [5], the EGFP object count turned out to be 3 and the EGFP/DsRed ratio is 0.0517 (inactive). In addition, the fraction signal in assay [6] was -0.0095 (inactive). Besides, in [17] (stronger effect = lower value, cell number ratio, induced over uninduced), the fold change was 0.868 (inactive). The fold change in assay [17] (measured here: relative caspase fold change +Dox/-Dox) came to 1.05. This compound gave a cell count in assay [17] (measured here: total cells with miR-34 induction, stronger effect = lower value) of 5070. The compound further registered a cell count in assay [17] (measured here: total cells without miR-34 induction) of 5840.

The compound `Cc1ccc(O)cc1Nc1ccnc2cc(-c3ccccn3)ccc12` yielded a liver cell % of control in assay [1] of 100%. Moreover, the parasite % of control in assay [1] was 65.6% (inactive). In assay [2], the percent of negative control (+Dex) is 89.5% (inactive). The z-score is -0.24 in assay [2]; -1.05 (inactive) in [3]; 5.39 (inactive) in assay [4]; -0.612 in [13] (setting [18]); 4.8 in assay [13] (setting [19]). Moreover, the EGFP object count in assay [5] is 3.5. The EGFP/DsRed ratio in assay [5] is 0.137 (inactive). Moreover, the fraction signal in [6] was 0.014 (inactive).

The term AC50 denotes the midpoint of the concentration-response curve, whichever way the signal moves. The viability is a read-out of living cells in per cent, often relative to untreated cells.
